# Reference: PubChem BioAssay AID488890 (Southern Research Specialized Biocontainment Screening …, 2010)
# About 1,300 (0.41%) of roughly 320,000 compounds were called active. Not shown: some 3% with an inconclusive outcome. No rule for the calls is given here. A selection follows. Potency and affinity values are given separately.
# Assay: growth inhibition of non-replicating M. tuberculosis (AID 488890);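 also: plate controls were DMSO cells for no effect and high antibiotic wells for full effect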
# Settings: Mycobacterium tuberculosis non-replicating, at 25 µM, stronger effect = higher value
row,SMILES,inhibition [%]
1,COc1ccc(-c2[nH]nc3c2C(c2ccc(OC(=O)N4CCOCC4)cc2)C(C#N)=C(N)O3)cc1 (stereo not drawn),13.2
2,CCc1cccc(C)c1NC(=O)CN(C)Cc1ccccc1F,23.6
3,C[C@H](CO)N1C[C@H](C)[C@@H](CN(C)C(=O)Nc2ccc(C(F)(F)F)cc2)Oc2c(NC(=O)Nc3ccccc3)cccc2C1=O,32.4
4,CC1CCN(CCCOc2ccc(Br)cc2Cl)CC1,33.5
5,Cc1ccc(OCCCCN2CCC(C)CC2)c(Br)c1,49.3
6,Cc1ccc(C)c(NC(=S)NCCc2c[nH]c3ccccc23)c1,67
7,c1ccc2[nH]c(SCc3cn4ccccc4n3)nc2c1,-0.59
8,Clc1ccc2nc(CSc3ncn[nH]3)cn2c1,-31.7
9,NC(=O)CSc1nc2ccc([N+](=O)[O-])cc2[nH]1,3.31
10,O=[N+]([O-])c1ccc2nc(SCc3cn4cccnc4n3)[nH]c2c1,-20.2
11,CCC(CO)NCc1sccc1C (stereo not drawn),-5.31
12,Cc1cccc(C(=O)NC(=S)Nc2ccc(S(=O)(=O)N3CCN(C)CC3)cc2)c1,52.2
13,Cc1cc(C(=O)N/N=C/c2cc(Cl)cc([N+](=O)[O-])c2O)c2ccccc2n1,54.6
14,COc1cccc(/C=N/Nc2ncccc2[N+](=O)[O-])c1OC,1.4
15,O=C(N/N=C/c1cc(Cl)cc([N+](=O)[O-])c1O)c1cc(-c2ccccn2)nc2ccccc12,4.78
16,O=[N+]([O-])c1cc(/C=N\Nc2ccccn2)ccc1Cl,-14.6
17,COc1cc(/C=N/Nc2nc3ccccc3s2)cc([N+](=O)[O-])c1O,22
18,Cc1c(O)ccc(/C=N/Nc2ncccc2[N+](=O)[O-])c1O,-1.95
19,CN(C(=O)COC(=O)c1ccccc1SCC(=O)N1CCCC1)C1CCS(=O)(=O)C1 (stereo not drawn),-9.96
20,Cc1ccccc1CCNC(=O)C1CC(O)CN1C(=O)Nc1ccccc1 (stereo not drawn),-7.09
21,O=S(=O)(NCc1ccccc1F)c1cccc(S(=O)(=O)N2CCOCC2)c1,-6.99
22,O=C(NC(=S)Nc1ccc(Cl)cn1)c1cc([N+](=O)[O-])ccc1N1CCOCC1,5.35
23,Cc1ccc(S(=O)(=O)N2CCN(C(=O)c3ccccc3)CC2)cc1,9.38
24,COc1ccc(CCNC(=O)C(=O)c2c(C)[nH]c3ccccc23)cc1,12
25,COc1ccc(C(=O)NCCC2=CCCCC2)cc1,71.4

row,SMILES,inhibition [%]
1,O=C(NCCC1=CCCCC1)c1ccc(Cl)cc1,76.5
2,NC(=O)NCCC1=CCCCC1,-8.64
3,O=C(NCCc1ccccc1)c1ccc(Br)o1,73.4
4,CCN(CC)C(=O)c1cccc(NC(=O)c2cc(-c3ccccn3)nc3ccccc23)c1,57
5,Cc1nnc2sc(SCC(=O)Nc3ccc(Br)cc3)nn2c1=O,-4.78
6,CCOc1ccccc1C(=O)NC1CC2CCCC(C1)N2C1CC1 (stereo not drawn),0.26
7,CCOc1ccc(S(=O)(=O)N2CCOCC2)cc1NC(=O)CN1C(=O)NC(C)(c2ccccc2)C1=O (stereo not drawn),6.19
8,Cc1nc(Sc2ccccc2)c(C#N)c(C)c1[N+](=O)[O-],16.8
9,Nc1ncnc(Sc2ccccc2)c1[N+](=O)[O-],67.8
10,C#CCN(CC=C)C(=O)c1ccc(OC2CCN(S(=O)(=O)N(C)C)CC2)cc1,-9.64
11,O=C(CCC1COc2ccccc2O1)Nc1ccc(Cl)cn1 (stereo not drawn),79.7
12,O=C(C1COc2ccccc2O1)N1CCCC1 (stereo not drawn),70.2
13,Cc1cccc(NC(=O)C2COc3ccccc3O2)n1 (stereo not drawn),75.7
14,CC1CCCN(C(=O)C2COc3ccccc3O2)C1 (stereo not drawn),57.7
15,O=C(Nc1ccccn1)C1COc2ccccc2O1 (stereo not drawn),77
16,Cc1ccnc(NC(=O)C2COc3ccccc3O2)c1 (stereo not drawn),2.12
17,O=C(COC(=O)C1COc2ccccc2O1)Nc1cccc(Cl)c1 (stereo not drawn),6.42
18,O=C(Nc1ccncc1)C1COc2ccccc2O1 (stereo not drawn),29.1
19,CCOC(=O)CNC(=O)CN1CCC(c2nc3ccccc3[nH]2)CC1,-5.38
20,COc1ccc(N/C=C/C(=O)c2ccc(Oc3ncccn3)cc2)cc1,-0.22
21,C/C(CC(=O)NC1CCCCC1)=N\NC(=O)Cc1ccc(-c2ccccc2)cc1,9.13
22,O=C(C1=C[C@@H](c2ccccc2)C[C@@H](OCc2ccc(CO)cc2)O1)N1CCN(Cc2ccc3c(c2)OCO3)CC1,38.2
23,O=C(CNC(=O)Cc1ccccc1)NCC(=O)OCc1ccc(C(=O)c2ccccc2)cc1,4.67
24,COc1ccc(-n2nc(C(=O)NCC(=O)NCc3cccc(F)c3)c3ccccc3c2=O)cc1Cl,-7.9
25,O=S(=O)(c1ccc2nc(COc3ccccc3)[nH]c2c1)N1CCOCC1,-3.8

row,SMILES,inhibition [%]
1,CC(C)(C)C(=O)CN1C2=NCCCN2c2ccccc21,12.1
2,CCOc1ccc(N(CC(=O)NCc2ccccc2)S(=O)(=O)c2ccc(C)cc2)cc1,0.73
3,CC1CCCC(NC(=O)C2COc3ccccc3O2)C1C (stereo not drawn),17.1
4,COC(=O)c1ccc(C)c(NC(=O)C2COc3ccccc3O2)c1 (stereo not drawn),57.8
5,COC(=O)c1ccccc1NC(=O)C1COc2ccccc2O1 (stereo not drawn),59.7
6,CCN(CC1COc2ccccc2O1)C(=S)NC1CC2CCC1C2 (stereo not drawn),0.66
7,Cc1[nH]c2ccccc2c1C(=O)C(C)OC(=O)c1ccccc1NCCO (stereo not drawn),17.8
8,CCCCN(Cc1ccco1)S(=O)(=O)c1csc(C(N)=O)c1,38.5
9,CSc1ccccc1C(=O)N(C)C(c1ccccc1)c1ccccc1,13.8
10,CCNc1nc(NC(C)C)nc(SCCOc2ccc(C)cc2)n1,6.84
11,C=CCc1cc(Cl)ccc1OCCn1ccnc1,31.9
12,C=CCc1cc(C)ccc1OCCCn1ccnc1,26.9
13,Clc1ccc(SCCCCn2cncn2)cc1,26.1
14,Cc1cc(C)cc(OCCCn2ccnc2)c1,76
15,Cc1ccc(OCCCn2ccnc2)cc1C,70.8
16,Cc1cc(OCCCn2ccnc2)ccc1[N+](=O)[O-],39.3
17,Clc1ccc(SCCn2ccnc2)cc1,71.2
18,Cc1cc(OCCCn2ccnc2)cc(C)c1Cl,-6.72
19,CS(=O)(=O)N1CCC(C(=O)NCCN2CCN(Cc3ccccc3)CC2)CC1,-1.43
20,Cc1ccc(-c2csc(N3CCC[C@@H]3C(=O)NCCn3c(C(F)(F)F)nc4ccccc43)n2)cc1,42.9
21,C[C@@H](NC(=O)c1nc[nH]c1C(=O)N[C@H](C)c1ccccc1)c1ccccc1,66
22,O=C(O)c1ccc2c(=O)n3cc(C(=O)c4ccccc4O)cc(Cl)c3nc2c1,-0.88
23,Fc1ccc2c(c1)C(c1ccncc1)=NNC(c1ccc(Br)cc1)=N2,21.1
